Bioassay records: PubChem BioAssay, National Center for Advancing Translational Sciences (NCATS)
Compounds with a hit are over-represented: about 15% of the library has one in this group of screens.
Pf growth 96h – inhibits malaria parasite growth, 96 h; P. falciparum luciferase reporter growth, 96 h; Potency, µM (series often up to 28.7 µM), for the others: top-dose activity change, negative = inhibition, hits mostly inhibitors; 320,000 tested, 6.9% active; further: potency means the concentration at half of the fitted maximal effect; on the % scale 0 is the no-effect control and ±100 the full control effect
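96 h incubation, 37 C, 5% CO2, of luciferase-reporter P. falciparum-infected RBCs (2% hematocrit, 0.05% parasitemia final) with test compounds; endpoint luminescence.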
HCV inh – inhibitors of hepatitis C virus infection; Potency, µM (doses to about 41.8 µM), inactives show top-dose activity change, negative = inhibition, usual class: inhibitors; 340,000 tested, 3.4% active; AID 651820; Huh7.5.1 HCVcc-Cre infection, luciferase reporter, 44 h; further: potency means the concentration at half of the fitted maximal effect; on the % scale 0 is the no-effect control and ±100 the full control effect
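Antiviral activity was scored by luciferase reporter output from cells infected with HCVcc-Cre (~0.5 moi) in presence of compound, 44 h infection period, cells seeded 1,000/well 4 h prior.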
HCMV inh – inhibitors of human cytomegalovirus. HFF cells, HCMV-luciferase reporter, 72 h; active compounds read low. activity change, negative = inhibition, % at 57.5 µM. 410,000 tested, 4.5% active; in the data active means activity change below about -60%; inconclusive means no clear call, values can overlap the other calls; inactive means above about -39%; further: on the % scale 0 is the no-effect control and ±100 the full control effect
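Two compound doses tested in HFFs infected with HCMV-luciferase, MOI 1 PFU/cell, 72 h at 37C. Lysate luminescence read with OneGlo; data normalized against buffer-only and 10uM Salinomycin inhibitor controls.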
SARS PLpro yeast – blocks SARS-CoV papain-like protease in a yeast assay | AID 485353 | Potency, µM (highest dose often 32.9 µM), without a hit: at the top dose activity, positive = growth rescue, hits mostly activators | 330,000 tested, 0.19% active | S. cerevisiae expressing SARS-CoV PLpro, growth rescue; calls by dose curve; further: potency means the concentration at half of the fitted maximal effect; 0% is about no effect; nearly all actives have a fitted effect of over 55% in size
Pf growth 48h – P. falciparum growth inhibition at 48 hours (one generation); P. falciparum luciferase growth in erythrocytes, 48 h; Potency, µM (doses to about 28.7 µM), for inactives: at the highest dose activity change, negative = inhibition, actives largely listed as inhibitors; 310,000 tested, 5.9% active; AID 504832; further: potency means the concentration at half of the fitted maximal effect; on the % scale 0 is the no-effect control and ±100 the full control effect
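A one-generation exposure of luciferase-tagged malaria parasites in RPMI 1640/Albumax erythrocyte culture, 37 C and 5% CO2. Inhibition is inferred from decreased luminescence after adding detection reagent.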
Sm TGR inh – inhibitors of Schistosoma mansoni thioredoxin glutathione reductase; Q962Y6; purified TGR, DTNB reduction, TNB absorbance 405 nm; Potency, µM (highest dose often 114 µM), inactives show top-dose activity change, negative = inhibition, hits mostly inhibitors; 360,000 tested, 3% active; further: potency means the concentration at half of the fitted maximal effect; on the % scale 0 is the no-effect control and ±100 the full control effect; nearly all actives have a fitted effect of over 60% in size
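TGR 20 nM + NADPH 100 uM (dispensed conc.), cpd preinc 15 min RT; start with NADPH (500 uM addition) then DTNB (15 mM addition). Kinetic TNB absorbance, 405 nm filter. Four-parameter Hill fit across titration.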
* hit, by the source's call; ? = inconclusive; · = no result given; ! = not confirmed by another sample; [ ] = dose if it differs, or a comment. Unless noted, the call rests on the fitted dose curve; in most records, active means well fitted curve in the direction sought with a large enough effect; inconclusive means small, poorly fitted or top-dose-only effect, or another doubt; inactive means no such curve, though single readings can be large; an effect the other way counts as inactive or inconclusive.

SMILES	Pf growth 96h	HCV inh	HCMV inh	SARS PLpro yeast	Pf growth 48h	Sm TGR inh
COc1ccc(Cn2c(CCC(=O)Nc3ccc(C)cc3)nc3cccnc32)cc1	10µM*	-24%	25	-4%	·	-1%
Cc1ccc(CNC(=O)COc2ccc(C)nc2[N+](=O)[O-])cc1	51%	15%	-12	3%	36%	-19%
CCc1ccc(NC(=O)CSc2nc3n[nH]c(C)c3c(=N)n2-c2ccc(C)cc2)cc1	·	·	-91*	·	·	14%
Cc1ccc(Cl)cc1N1CCN(C(=O)c2ccc3nc[nH]c3c2)CC1	-19%	-2%	-61*	-5%	0%	-2%
COc1ccc(OC)c(C(=O)CC2OC(=O)c3ccccc32)c1 (centres undefined)	?	8%	-90*	4%	?	?
CC1CCN(C(=O)c2[nH]cnc2C(=O)N(C)Cc2ccccc2)CC1	34%	-8%	-62*	-2%	11%	-17%
Oc1ccc(Oc2ccc(Oc3ccc(O)cc3)cc2)cc1	10%	-2%	-35	-10%	21%	-1%
CN1CCN(S(=O)(=O)c2ccc(NC(=O)Nc3cccc(Cl)c3)cc2)CC1	2%	7.9µM*!	-9	4%	2.9µM*	5%
CCCOc1ccc(NC(=O)CC2C(=O)Nc3ccccc3N2CC(=O)N2CCCC2)cc1 (centres undefined)	?	-12%	-60*	-1%	?	-10%
O=C(N/N=C/c1ccco1)c1cc(-c2cccc(Br)c2)nc2ccccc12	?	?	-63*	-15%	?	-10%
O=C(Nc1ccccc1Br)C1CC(=O)N(c2ccc3c(c2)OCCO3)C1 (centres undefined)	?	11%	-22	3%	?	1%
Cc1ccc(-c2c(NC(=O)C(C)C)n(C)c3ccccc3c2=O)cc1	29%	3.2µM*	-39	1%	28%	0%
Cc1ccc(C)c2c1CCCC2=O	·	·	-19	·	·	·
Cc1cc(C)cc(NC(=O)CN2CCC(C(=O)c3ccccc3)CC2)c1	20%	?	-35	2%	-9%	0%
CC1CC(C)(C)NC(=S)N1CCC(=O)Nc1ccc2c(c1)OCCO2 (centres undefined)	1.5µM*	?	53	0%	-21%	1%
COc1cccc(-c2nc(CS(=O)(=O)CC(=O)NC3CCCCCC3)c(C)o2)c1	8%	?	-14	5%	-10%	?
COc1ccc(/C=N/NC(=O)c2cc(-c3ccccc3)nc3ccccc23)c(OC)c1	28%	-13%	70	0%	0%	-11%
Cc1cc(N/N=C/c2ccccc2O)c2ccccc2n1	?	?	?	4%	0.52µM*	0%
Cc1ccc2c(c1)-c1c(c(C(=O)NCCc3ccccc3)nn1C)CS2	·	·	-35	·	·	2%
CN(CC(=O)Nc1cccc(C(F)(F)F)c1)C1=NS(=O)(=O)c2ccccc21	·	?	-22	3%	·	·
O=C1c2ccccc2NC(c2cccc(O)c2)N1c1ccccc1 (centres undefined)	16%	4%	32	1%	6%	6%
N#CCS(=O)(=O)c1cccc[n+]1[O-]	·	·	-2	·	·	·
CN(C)CCNc1ccc2ncn3c4ccc(O)cc4c(=O)c1c23	·	?	-93*	·	·	·
CC1CCCN(C(=O)CCc2nnc(-c3ccc4c(c3)OCO4)o2)C1 (centres undefined)	?	10%	-26	-8%	24%	1%
Cc1ccc(C)n1NC(=O)c1ccccc1O	9.3µM*	0%	-40	-3%	?	4%
SMILES	Pf growth 96h	HCV inh	HCMV inh	SARS PLpro yeast	Pf growth 48h	Sm TGR inh
Cc1c(C(=O)N2CCN(c3ccccn3)CC2)oc2ccccc12	·	-20%	34	1%	8.3µM*	-10%
Cc1ccc(C(=O)c2c(N)c(C(=O)Nc3cccc(C(F)(F)F)c3)c3ccccn23)cc1	·	·	2	·	·	-3%
COC(=O)[C@@]1(Cc2ccccc2)[C@H]2C(=O)N(Cc3ccccc3)C(=O)[C@H]2[C@H]2CN=C(SC)N21	·	9%	-12	-16%	·	·
CC(=O)N1CCN(C2=Nc3cccc4cccc2c34)CC1	·	11µM*	-3	0%	·	11%[11.4 µM]
CCN(CC)C(=O)N1c2ccccc2C=Cc2ccccc21	0%	?	-81*	-12%	·	5%
CC(=O)N(C)c1cccc(-c2ccc3nnc(C)n3n2)c1	10%	13%	·	-1%	14%[0.00184 µM]	0%
CCN(CC)S(=O)(=O)c1cccc(C(=O)NC(C(=O)Nc2nnc(C3CC3)s2)C(C)C)c1 (centres undefined)	8.3µM*	-20%	2	-4%	?	53%
CCCN(CCC)C(=O)Cn1c(=O)n(CCC(=O)NCCc2ccccc2)c(=O)c2ccccc21	9.3µM*	1%	-5	1%	·	-21%
COc1cc2c(cc1OC)CN(CC(=O)Nc1ccc(S(=O)(=O)N3CCCC3)cc1)CC2	13µM*	-28%	-22	3%	0%	-6%
Cc1sc(NC(=O)c2ccco2)c(C(c2cccnc2)N2CCCC2)c1C (centres undefined)	10µM*	13µM*	-62*	-32%	12µM*	?
COc1ccc(CNC(=O)CS(=O)(=O)Cc2nc(-c3cccc(OC)c3)oc2C)cc1	16%	?	-27	-5%	?	-33%
Cc1cc(NC(=O)COC(=O)c2ccccc2[N+](=O)[O-])no1	34%	10%	50	2%	215%	?
O=C(NCCNC(=O)c1cc(Cl)ccc1Cl)c1cnccn1	7%	13%	29	-6%	5%	6%
Cc1cc(C(=O)CSc2nnc(-c3ccc(F)cc3)o2)c(C)n1CC1COc2ccccc2O1 (centres undefined)	?	-19%	-15	7%	?	4%
COCCCNC(=O)C1CCN(C(=O)c2cnn(-c3ccccc3)c2-n2cccc2)CC1	·	·	0	·	·	11%
COCCn1c(CN2CCN(c3cccc(Cl)c3)CC2)nc2c1c(=O)n(C)c(=O)n2C	?	?	?	-7%	·	0%
Cc1nnc(SCc2ccc(CSc3nnc(C)c(=O)[nH]3)cc2)[nH]c1=O	-2%	15%	-38	5%	12%	0%
OCC1OC(n2cnc3c(NCc4ccccc4O)ncnc32)C(O)C1O (centres undefined)	·	-14%	-100*	·	·	·
Cc1ccc(C(=O)CNc2nc3c(c(=O)[nH]c(=O)n3C)n2Cc2ccccc2)cc1	9.3µM*	9%	53	-3%	13µM*	2%
CCN=C1S/C(=C\c2cc(OCC)c(O)cc2Br)C(=O)N1CC	10µM*	?	-9	7%	12µM*	-20%
COc1ccc2nc(NC(=O)C3CCN(S(=O)(=O)c4cnc[nH]4)CC3)sc2c1	2%	4%	-18	1%	-27%	-17%
